Measured values as given in PubChem BioAssay AID1159580 (chemical genetic matrix, 2015).
Values joined by “and” are separate entries in the source; they are usually repeats but may differ in a detail not shown here. Equal values may be shown once. The campaign covered roughly 5,500 compounds. About 2,000 (36%) were called active. About 18% were inconclusive and are not listed. Rule as the data show it: active = normalized growth mostly below about 0.91 (no sharp cut-off); inconclusive = no clear call, values can overlap the other calls; inactive = mostly above about 0.92. This is one part of the list.

Experiment: chemical genetic growth profiling, strain panel (AID 1159580);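 also: tested at 20 µM; growth read once vehicle control cultures reached saturation at 30 °C; 1 = growth at the plate median or of vehicle wells; lower values mean less growth of the strain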
Conditions: growth OD

Measured: normalized growth

CCC(C(N)=O)c1ccccc1 (configuration not stated)
inactive: S. cerevisiae deletion strains, locus YAL013W, strain DEP1, stronger effect = lower value 1.02 | S. cerevisiae deletion strains, locus YBR021W, strain FUR4, stronger effect = lower value 1.04 | S. cerevisiae deletion strains, locus YBR229C, strain ROT2, stronger effect = lower value 0.999 | S. cerevisiae deletion strains, locus YCL029C, strain bik1, stronger effect = lower value 0.992 | S. cerevisiae deletion strains, locus YDL035C, strain GPR1, stronger effect = lower value 1.03 | S. cerevisiae deletion strains, locus YDL074C, strain BRE1, stronger effect = lower value 1.04 | S. cerevisiae deletion strains, locus YDL101C, strain DUN1, stronger effect = lower value 1.01 | S. cerevisiae deletion strains, locus YDL134C, strain PPH21, stronger effect = lower value 1 | S. cerevisiae deletion strains, locus YDL185W, strain tfp1, stronger effect = lower value 0.997 | S. cerevisiae deletion strains, locus YDL192W, strain arf1, stronger effect = lower value 1 | S. cerevisiae deletion strains, locus YDR101C, strain arx1, stronger effect = lower value 0.986 | S. cerevisiae deletion strains, locus YDR150W, strain NUM1, stronger effect = lower value 1 | S. cerevisiae deletion strains, locus YDR162C, strain NBP2, stronger effect = lower value 1.03 | S. cerevisiae deletion strains, locus YDR318W, strain mcm21, stronger effect = lower value 0.998 | S. cerevisiae deletion strains, locus YDR388W, stronger effect = lower value 0.999 | S. cerevisiae deletion strains, locus YDR502C, strain sam2, stronger effect = lower value 1.01 | S. cerevisiae deletion strains, locus YEL061C, strain CIN8, stronger effect = lower value 1.02 | S. cerevisiae deletion strains, locus YER110C, stronger effect = lower value 0.987 | S. cerevisiae deletion strains, locus YER155C, strain BEM2, stronger effect = lower value 0.998 | S. cerevisiae deletion strains, locus YER167W, strain BCK2, stronger effect = lower value 1.01 | S. cerevisiae deletion strains, locus YGL078C, strain dbp3, stronger effect = lower value 1 | S. cerevisiae deletion strains, locus YGL086W, strain mad1, stronger effect = lower value 0.997 | S. cerevisiae deletion strains, locus YGL248W, strain PDE1, stronger effect = lower value 1 | S. cerevisiae deletion strains, locus YGR078C, strain PAC10, stronger effect = lower value 1.03 | S. cerevisiae deletion strains, locus YGR135W, strain pre9, stronger effect = lower value 1 | S. cerevisiae deletion strains, locus YGR229C, strain SMI1, stronger effect = lower value 1.01 | S. cerevisiae deletion strains, locus YGR252W, strain gcn5, stronger effect = lower value 1.11 | S. cerevisiae deletion strains, locus YHR030C, strain SLT2, stronger effect = lower value 1.01 and 0.954 | S. cerevisiae deletion strains, locus YHR079C, strain IRE1 (second series), stronger effect = lower value 0.99 | S. cerevisiae deletion strains, locus YHR079C, strain IRE1, stronger effect = lower value 0.992 | S. cerevisiae deletion strains, locus YHR094C, strain hxt1, stronger effect = lower value 0.982 | S. cerevisiae deletion strains, locus YHR129C, strain ARP1, stronger effect = lower value 1 | S. cerevisiae deletion strains, locus YHR200W, strain rpn10, stronger effect = lower value 1.01 | S. cerevisiae deletion strains, locus YIL066C, strain RNR3, stronger effect = lower value 1.01 | S. cerevisiae deletion strains, locus YIL073C, strain SPO22, stronger effect = lower value 0.946 | S. cerevisiae deletion strains, locus YIL125W, strain kgd1, stronger effect = lower value 1.01 | S. cerevisiae deletion strains, locus YIR030C, strain dcg1, stronger effect = lower value 0.998 | S. cerevisiae deletion strains, locus YJL095W, strain BCK1, stronger effect = lower value 1.03 and 0.98 | S. cerevisiae deletion strains, locus YJL134W, strain LCB3, stronger effect = lower value 1.01 | S. cerevisiae deletion strains, locus YJL168C, strain set2, stronger effect = lower value 0.981 | S. cerevisiae deletion strains, locus YJL187C, strain SWE1 (second series), stronger effect = lower value 1.01 | S. cerevisiae deletion strains, locus YJR043C, strain POL32, stronger effect = lower value 1.04 | S. cerevisiae deletion strains, locus YJR066W, strain TOR1, stronger effect = lower value 0.899 | S. cerevisiae deletion strains, locus YJR075W, strain HOC1, stronger effect = lower value 1.01 | S. cerevisiae deletion strains, locus YKL009W, strain mrt4, stronger effect = lower value 1.02 | S. cerevisiae deletion strains, locus YKL068W, stronger effect = lower value 0.998 | S. cerevisiae deletion strains, locus YKL085W, strain MDH1 (second series), stronger effect = lower value 1 | S. cerevisiae deletion strains, locus YKL085W, strain MDH1, stronger effect = lower value 1 | S. cerevisiae deletion strains, locus YKL190W, strain CNB1, stronger effect = lower value 1.02 | S. cerevisiae deletion strains, locus YKR001C, strain vps1, stronger effect = lower value 0.989 | S. cerevisiae deletion strains, locus YLR039C, strain RIC1, stronger effect = lower value 1.04 | S. cerevisiae deletion strains, locus YLR058C, strain SHM2, stronger effect = lower value 1.01 | S. cerevisiae deletion strains, locus YLR102C, strain apc9, stronger effect = lower value 0.983 | S. cerevisiae deletion strains, locus YLR113W, strain HOG1, stronger effect = lower value 1.01 | S. cerevisiae deletion strains, locus YLR262C, strain YPT6, stronger effect = lower value 1.04 | S. cerevisiae deletion strains, locus YLR268W, strain sec22, stronger effect = lower value 1.01 | S. cerevisiae deletion strains, locus YLR330W, strain CHS5, stronger effect = lower value 1.01 | S. cerevisiae deletion strains, locus YLR342W, strain FKS1 (second series), stronger effect = lower value 1.02 | S. cerevisiae deletion strains, locus YLR371W, strain rom2, stronger effect = lower value 0.984 | S. cerevisiae deletion strains, locus YLR418C, strain cdc73, stronger effect = lower value 1.06 | S. cerevisiae deletion strains, locus YML016C, strain PPZ1, stronger effect = lower value 1.01 | S. cerevisiae deletion strains, locus YML032C, strain rad52, stronger effect = lower value 1.01 | S. cerevisiae deletion strains, locus YML124C, strain tub3, stronger effect = lower value 0.994 | S. cerevisiae deletion strains, locus YMR078C, strain ctf18, stronger effect = lower value 0.996 | S. cerevisiae deletion strains, locus YMR223W, strain ubp8, stronger effect = lower value 0.986 | S. cerevisiae deletion strains, locus YMR263W, strain SAP30, stronger effect = lower value 1.02 | S. cerevisiae deletion strains, locus YMR307W, strain GAS1, stronger effect = lower value 1.1 | S. cerevisiae deletion strains, locus YNL067W, strain RPL9B, stronger effect = lower value 1.04 | S. cerevisiae deletion strains, locus YNL128W, strain TEP1, stronger effect = lower value 1.02 | S. cerevisiae deletion strains, locus YNL153C, strain GIM3, stronger effect = lower value 1.01 | S. cerevisiae deletion strains, locus YNL183C, strain NPR1, stronger effect = lower value 0.903 | S. cerevisiae deletion strains, locus YNL233W, strain BNI4, stronger effect = lower value 1.01 | S. cerevisiae deletion strains, locus YNL250W, strain rad50, stronger effect = lower value 1 | S. cerevisiae deletion strains, locus YNL271C, strain bni1, stronger effect = lower value 1 | S. cerevisiae deletion strains, locus YNL298W, strain CLA4, stronger effect = lower value 1.01 | S. cerevisiae deletion strains, locus YNL307C, strain MCK1, stronger effect = lower value 1.01 | S. cerevisiae deletion strains, locus YNL322C, strain KRE1, stronger effect = lower value 1.01 | S. cerevisiae deletion strains, locus YNR052C, strain pop2, stronger effect = lower value 0.984 | S. cerevisiae deletion strains, locus YOL006C, strain TOP1, stronger effect = lower value 1.06 | S. cerevisiae deletion strains, locus YOL012C, strain htz1 1.05 | S. cerevisiae deletion strains, locus YOL147C, strain pex11, stronger effect = lower value 0.988 | S. cerevisiae deletion strains, locus YOR061W, strain CKA2, stronger effect = lower value 1.01 | S. cerevisiae deletion strains, locus YOR069W, strain VPS5, stronger effect = lower value 1.01 | S. cerevisiae deletion strains, locus YOR136W, strain idh2, stronger effect = lower value 1 | S. cerevisiae deletion strains, locus YOR144C, strain elg1, stronger effect = lower value 0.997 | S. cerevisiae deletion strains, locus YOR184W, strain ser1, stronger effect = lower value 1 | S. cerevisiae deletion strains, locus YOR231W, strain MKK1, stronger effect = lower value 0.95 | S. cerevisiae deletion strains, locus YOR316C, strain cot1, stronger effect = lower value 0.988 | S. cerevisiae deletion strains, locus YPL055C, strain LGE1, stronger effect = lower value 1.05 | S. cerevisiae deletion strains, locus YPL241C, strain CIN2, stronger effect = lower value 1.01 | S. cerevisiae deletion strains, locus YPL256C, strain CLN2, stronger effect = lower value 0.962 | S. cerevisiae deletion strains, locus YPR119W, strain clb2, stronger effect = lower value 0.986 | S. cerevisiae deletion strains, locus YPR141C, strain kar3, stronger effect = lower value 1.01 | S. cerevisiae deletion strains, locus YPR163C, strain tif3, stronger effect = lower value 0.999 | S. cerevisiae deletion strains, locus YPR167C, strain met16, stronger effect = lower value 0.999 | S. cerevisiae deletion strains, strain wtn01, stronger effect = lower value 1 | S. cerevisiae strains, strain wild type, stronger effect = lower value 1.01
